The whole screen tested about 310,000 compounds, of which about 14,000 (4.5%) showed an effect of 50% or more. Effects have a minus sign here. The list comes from a sample in which strong results are over-represented; it also holds similar structures and randomly drawn compounds.
biological target: human ether-à-go-go-related gene (hERG) potassium channel (human, UniProt Q12809); test: primary screen, population patch clamp on CHO cells stably expressing hERG; higher = less effect of the substance
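Further: peak tail current of the secondary pulse compared with the same well before compound.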

human ether-à-go-go-related gene (hERG) potassium channel, sequence (Q12809 whole entry, looked up): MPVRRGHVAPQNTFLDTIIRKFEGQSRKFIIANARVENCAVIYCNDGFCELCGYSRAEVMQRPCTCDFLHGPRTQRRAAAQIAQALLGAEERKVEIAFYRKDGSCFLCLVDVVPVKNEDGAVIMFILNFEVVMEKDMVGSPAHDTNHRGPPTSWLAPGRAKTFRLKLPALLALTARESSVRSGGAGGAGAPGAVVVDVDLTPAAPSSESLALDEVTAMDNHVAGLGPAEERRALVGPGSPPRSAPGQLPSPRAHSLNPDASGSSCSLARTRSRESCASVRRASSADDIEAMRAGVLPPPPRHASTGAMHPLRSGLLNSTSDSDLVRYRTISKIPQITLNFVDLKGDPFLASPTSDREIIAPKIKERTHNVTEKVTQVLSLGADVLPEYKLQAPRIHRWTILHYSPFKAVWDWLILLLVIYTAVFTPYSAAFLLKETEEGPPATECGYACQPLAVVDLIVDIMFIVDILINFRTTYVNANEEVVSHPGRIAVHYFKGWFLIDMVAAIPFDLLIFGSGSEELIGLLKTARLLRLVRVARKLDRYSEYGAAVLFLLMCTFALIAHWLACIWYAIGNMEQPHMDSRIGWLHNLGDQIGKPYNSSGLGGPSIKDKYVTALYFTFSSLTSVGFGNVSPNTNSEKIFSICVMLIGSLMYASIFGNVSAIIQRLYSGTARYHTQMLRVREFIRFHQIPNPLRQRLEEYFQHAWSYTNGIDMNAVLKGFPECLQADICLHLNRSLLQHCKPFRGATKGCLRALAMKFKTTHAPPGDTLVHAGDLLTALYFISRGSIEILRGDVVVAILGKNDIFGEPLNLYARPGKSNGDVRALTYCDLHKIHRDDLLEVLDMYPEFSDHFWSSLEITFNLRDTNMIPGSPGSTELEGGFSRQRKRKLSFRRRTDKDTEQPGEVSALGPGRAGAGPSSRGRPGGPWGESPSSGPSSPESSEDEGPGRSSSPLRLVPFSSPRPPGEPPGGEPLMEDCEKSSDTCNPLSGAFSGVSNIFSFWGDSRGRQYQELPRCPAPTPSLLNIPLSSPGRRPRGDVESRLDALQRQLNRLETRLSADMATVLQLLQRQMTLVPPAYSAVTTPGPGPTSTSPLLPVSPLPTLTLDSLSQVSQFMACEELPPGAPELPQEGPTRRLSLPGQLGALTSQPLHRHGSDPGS

Row | Structure (SMILES) | hERG current change (%, negative = inhibition) at 10uM
1 | O=c1c2ccccc2[nH]c(=S)n1-c1ccc2c(c1)OCO2 | 13.1%
2 | Cc1ccc(CC(=O)Nc2ccc([N+](=O)[O-])cc2C)cc1 | 0.803%
3 | CCOC(=O)c1[nH]c(Cc2[nH]c(C(=O)OCC)c(C)c2CCC(=O)OC)c(CCC(=O)OC)c1C | 3.71%
4 | COc1ccc2cc3cc(C(=O)NCCCN4CCc5ccccc5C4)sc3nc2c1 | -32.7%
5 | Cc1ccc(S(=O)(=O)Nc2ccccc2C(=O)Nc2nc(-c3ccc(F)cc3)cs2)cc1 | 9.22%
6 | Cc1ccc(NC(=O)c2ccccc2Br)cc1S(=O)(=O)N(C)C | -1.84%
7 | Cc1ccc(-c2noc(C3CCCN(C(=O)c4ccccc4Br)C3)n2)o1 (stereo not shown) | -42.6%
8 | CCN1CCN(c2ccc(S(=O)(=O)N3CCCCC3)cc2NC(=O)/C=C/c2ccc([N+](=O)[O-])cc2)CC1 | -70.8%
9 | Cc1nn(C)c(C)c1CCC(=O)N1CCCC(N2CCN(c3ccc(F)cc3)CC2)C1 (stereo not shown) | -12.5%
10 | O=[N+]([O-])c1cc(Cl)ccc1Nc1ccccc1 | 9.85%
11 | Cc1ccc(C)c(S(=O)(=O)N/N=C/c2cccnc2)c1 | 7.65%
12 | Cc1cc(Cl)c(S(=O)(=O)N/N=C/c2ccc3c(c2)OCO3)c(Cl)c1 | 2.77%
13 | O=S(=O)(N/N=C/c1ccc(F)cc1)c1ccccc1 | 6.88%
14 | CCc1cc2c(Nc3ccc(O)cc3)nc(C)nc2s1.Cl | 8.46%
15 | CN(C(=O)COC(=O)c1ccc(Cl)c(S(=O)(=O)N2CCCCC2)c1)C1(C#N)CCCCC1 | -57.4%
16 | NS(=O)(=O)c1ccc(NN=C2CCN(Cc3ccccc3)CC2)c([N+](=O)[O-])c1 | -17.6%
17 | COc1ccc(N2CCN(C(=O)C3CCCN(S(=O)(=O)c4cccc5cccnc45)C3)CC2)cc1 (stereo not shown) | -32.1%
18 | COCC(=O)NC1CC(C)(C)Cc2c1cnn2-c1ccc(F)cc1 (stereo not shown) | -64.9%
19 | O=C(c1ccco1)N1CCN(C(=O)c2cc3c(=O)oc4ccccc4c3s2)CC1 | -62.9%
20 | CCN(Cc1ccc(OC)c(COC)c1)CC1CCCN(CCc2cccc(OC)c2)C1 (stereo not shown) | -26.3%
21 | CN1CCN(C2=Cc3ccccc3Sc3cc(F)c(F)cc32)CC1.CS(=O)(=O)O | -22.5%
22 | CC(=O)Nc1scc(-c2ccccc2)[n+]1-c1ccc(C)cc1.[Br-] | 1.06%

Row | Structure (SMILES) | hERG current change (%, negative = inhibition) at 10uM
23 | CCOc1ccccc1N(CC(=O)NC(C)(C)C)C(=O)Cn1nnc(-c2ccc(C)o2)n1 | -16%
24 | COc1ccc(CCNCc2ccc(SC)cc2)cc1 | -73.2%
25 | CCN(CC)CCCNC(=O)c1cc2c(Cl)nc3ccccc3c2s1 | -47.1%
26 | COc1ccc(CN(C#N)c2nc(C)cc(C)n2)cc1 | 14.1%
27 | O=C(c1ccccc1-c1nc(-c2ccccc2)no1)N1CCCC1 | -4.86%
28 | O=C(COc1ccccc1F)NC1CC1 | 0.681%
29 | CCn1nc(C)cc1C(=O)N1CCCC(C(=O)c2ccc(Oc3ccccc3)cc2)C1 (stereo not shown) | -9.04%
30 | COc1ccc(C)cc1NC(=O)CCN1CCN(c2ccccc2)CC1 | -10.3%
31 | COc1ccc(N2CCN(C(=O)c3cc4c(=O)n(Cc5ccccc5)ccc4nc3C)CC2)cc1 | -55.2%
32 | Cn1cc(CN2CCCC(CNS(=O)(=O)c3cccc4cccnc34)C2)cn1 (stereo not shown) | 5.77%
33 | O=S(=O)(NCCC(c1ccc(F)cc1)c1ccco1)c1ccccc1 (stereo not shown) | -7.77%
34 | CCOC(=O)c1c(NC(=O)C2C3CCC(O3)C2C(=O)O)sc2c1CCC(CC)C2 (stereo not shown) | -21.1%
35 | Nc1c2c(nc3ccc(Br)cc13)N(c1ccccc1)CC2.O=C(O)C(=O)O | -21.3%
36 | COCc1cc(C)nc(OCC(=O)N/N=C/c2ccc(-c3cc([N+](=O)[O-])ccc3Cl)o2)c1C#N | 18%
37 | CCOc1cccc(OCC)c2c(C)[n+](CC3CCCO3)c(C)c1-2.[O-][Cl+3]([O-])([O-])[O-] (stereo not shown) | -36.9%
38 | COc1cc(C2C(C(=O)c3cccs3)=C(O)C(=O)N2CCN2CCOCC2)cc(OC)c1OC (stereo not shown) | 14.3%
39 | Cc1ccc(N2C(=O)NC(=O)/C(=C\c3cn(CC(=O)O)c4ccccc34)C2=O)cc1 | 16.8%
40 | CCOC(=O)C/C(C)=N\Nc1ccc([N+](=O)[O-])cc1[N+](=O)[O-] | -40.2%
41 | CCn1cc(C(=O)NCc2ccncc2)c(=O)c2cc(F)c(N3CCN(C(=O)c4ccco4)CC3)cc21 | -66.4%
42 | OCCC1CN(C/C=C/c2ccco2)CCN1Cc1ccccc1 (stereo not shown) | -8.57%
43 | CCOC(=O)C1CCN(C(=O)COc2ccc([N+](=O)[O-])cc2)CC1 | -60.8%
44 | CCCC(=O)N(CCN(Cc1ccccc1)C(=O)CCC)Cc1ccccc1 | -42.5%

Row | Structure (SMILES) | hERG current change (%, negative = inhibition) at 10uM
45 | CC(NC(=O)COC(=O)c1cccs1)c1ccccc1 (stereo not shown) | 23%
46 | O=C(NCc1ccccc1)c1cccc(NS(=O)(=O)c2cccc3cccnc23)c1 | 6.09%
47 | O=C(C1CCN(CC2CC=CCC2)CC1)N(CCc1ccccc1)Cc1ccccc1 (stereo not shown) | -72%
48 | CCOc1ccc(CN(C)CC(=O)Nc2cccc(C)c2)cc1OC | -77%
49 | O=C(Cc1cccs1)NCCn1ccc2ccccc21 | -6.95%
50 | C=CCNC(=O)/C(C#N)=C/c1c(N2CCCCCC2)nc2ccccn2c1=O | -59.6%
51 | CC(C)C(=O)N1CCN(c2ccccc2NC(=O)Cc2ccc(Cl)cc2)CC1 | -69.7%
52 | COc1ccc(NC(=O)CSc2nnc(-c3ccco3)c(-c3ccco3)n2)cc1OC | -29.4%
53 | CC(C)CCC(O)(c1ccccc1)C(CN1CCOCC1)c1ccccc1.Cl (stereo not shown) | -1.36%
54 | COc1ccccc1CNC(=O)C1(C)Oc2cccnc2NC1=O (stereo not shown) | 9.69%
55 | O=C1[C@H]2CC3CCC2(O3)[C@@H]2OCCCN12 (stereo partly shown) | 4.02%
56 | CC1CCN(CCn2c(=S)[nH]c3cc4c(cc3c2=O)OCO4)CC1 | -27.4%
57 | CC(=O)c1ccc(-n2nncc2-c2ccc([N+](=O)[O-])cc2)cc1 | -53.3%
58 | Cc1cccn2c(CN(C)C3CCOC3)c(C(=O)N3CCCCC3)nc12 (stereo not shown) | 32.3%
59 | Cc1cc(N2CCN(S(=O)(=O)c3ccc(C)c(C)c3)CC2)c2ccccc2n1 | -64.6%
60 | Cc1cc(C)n(C(=O)CSc2nc3ccccc3o2)n1 | 19.3%
61 | CCC(=O)/C=C1/Sc2ccc(OC)cc2N1CC | -4.45%
62 | CCC(C(=O)Nc1nccs1)c1ccccc1 (stereo not shown) | 9.98%
63 | Cc1cc(C)cc(NC(=S)NC2CC3CCCC(C2)N3CC(C)C)c1 (stereo not shown) | -7.32%
64 | COc1ccc(-c2cn(-c3ccccc3)c3[n+]2CCS3)cc1 | -38%
65 | CN(C)CCCNC(=O)CC(c1ccc(F)cc1)c1ccco1 (stereo not shown) | -37.3%
66 | CSc1ccccc1OC1CCN(Cc2ccccc2)CC1.Cl | -24.3%

Row | Structure (SMILES) | hERG current change (%, negative = inhibition) at 10uM
67 | CC(CSc1nnnn1-c1ccccc1)Cn1c(N2CCCC2)nc2c1c(=O)[nH]c(=O)n2C (stereo not shown) | -45.1%
68 | COc1ccc2nc(NC(=O)Cc3ccc(OC)c(S(=O)(=O)N4CCOCC4)c3)sc2c1 | -22.1%
69 | Cc1ccccc1CSc1nccn1-c1ccccc1 | -8.94%
70 | O=C(Cn1nnc(-c2ccccc2)n1)Nc1cccc(S(=O)(=O)N2CCOCC2)c1 | -56.2%
71 | CCN(CC)CCNC(=O)Cn1nc(-c2ccccc2)c2ccccc2c1=O | -31%
72 | CCO[C@H]1OC(C(=O)NCc2ccccc2)=C[C@@H](c2ccccc2)[C@@H]1CCCO | -19.6%
73 | Cc1cc(/C=C(/C#N)C(=O)O)c(C)n1CCC(C)C | 4.68%
74 | CCOC(=O)C1(Cc2ccc(Cl)cc2)CCN(C(=O)c2sc(C)nc2C)CC1 | -52.9%
75 | CC/C(=N\O)C(C)(C)/[N+]([O-])=C/c1ccc(Br)cc1 | 5.28%
76 | CC1CCC(C(C)C)C(OC(=O)C[n+]2cc(-c3ccc(Cl)cc3)n3c2CCC3)C1.[Cl-] (stereo not shown) | -77.1%
77 | Nc1nonc1-n1nnc(C(=O)N/N=C/c2ccc(OCc3ccccc3)cc2)c1CN1CCCCC1 | 7.17%
78 | Cc1cccc(CN2CCN(CC(=O)NCCCN3CCCC3=O)C2=O)c1 | 7%
79 | CN(C)S(=O)(=O)c1ccc(N2CCCC2)c(C(=O)Nc2ccccc2)c1 | -23.5%
80 | COc1ccc(NS(=O)(=O)c2cccc(C(=O)NCCCN3CCOCC3)c2)cc1 | 5.96%
81 | O=C(Cc1ccc(S(=O)(=O)N2CCCC2)s1)N1CCOCC1 | -0.493%
82 | CCc1ccc2c(CN(CC)Cc3nc4ccccc4c(=O)[nH]3)cc(=O)oc2c1 | -71.6%
83 | Cc1ccccc1CN1CCC(N2CCC(C(=O)NCC3CCCO3)CC2)CC1 (stereo not shown) | -1.07%
84 | CC(OC(=O)c1nc(-c2ccccc2)n(-c2ccccc2)n1)C(=O)Nc1cc(Cl)cc(Cl)c1 (stereo not shown) | -6.35%
85 | COCc1cc(C)nc(SCC(=O)Nc2ccc3c(c2)OCCO3)c1C#N | 13.4%

Source: PMC4336329 (PLoS ONE, 2015)
